Experimental findings from PubChem BioAssay AID2441 (National Center for Advancing Translational Sciences (NCATS), 2010) are described below.

Each structure is given as a SMILES string. This is one part of the list. Results filed as inconclusive are left out. Active and inactive are the calls of the source. The call rests on the fitted dose curve; in most records, active means well fitted inhibition curve with a large enough effect; inconclusive means small, poorly fitted or top-dose-only effect; inactive means flat fitted curve, though single readings scatter.

This experiment can be described thus: Cell cycle validation with wells to cells screening paradigm. The following applies: HeLa cell cycle G2/M arrest, Hoechst DNA content imaging. The source says: Understanding cell cycle regulation is a critical component in combating various diseases such as cancer. Proper execution of cell cycle activity is essential for processes such as cell growth, DNA replication, and mitosis and surveillance mechanisms function as cell cycle checkpoints at the G1, S, and G2/M phases. Thus, profiling agents which disrupt cancer cell division represents a large effort in oncology-based studies. Compound-induced cell cycle perturbations can be analyzed through changes in specific cell cycle phase markers, such as DNA content, using high content screening. […] Furthermore, recent imaging based studies have performed cell cycle analysis following compound treatment where phenotypic fingerprints for phases of the cell cycle were determined or concentration-response based testing of selected compounds and drugs was used to measure a phenotypic profile in a dose-dependent manner. […]
Reagents: 70% EtOH, Hoechst Stain, PBS Controls: 7.6 uM (final starting concentration) Vinblastine and 38.3 uM (final starting concentration) nocodazole were dispensed into columns 1 and 2, respectively, and titrated 1:2 in DMSO (16-point in duplicate). […] Plates were read on the Acumen eX3 system and concentration response curves were generated after the readings. […]
In the case of `O=c1cc(-c2ccccc2)[nH]c2nc(Cl)ccc12`, the Potency was 2 µM (active).
